Source: the supplement of paper PMC8728848
This is one part of a sample in which the strongest signals are shown more often than they occur.

Assays:
Assay in all cases: glycan array binding signal (z-score within array); higher = stronger binding
Conditions in all cases: glycan notation: IUPAC condensed, linker removed
Fuc(a1-2)Gal = biological target: Fuc(a1-2)Gal
Procedure, shortened: (§1)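 From the Consortium for Functional Glycomics database, 3228 arrays were curated, keeping only those whose protein sequence was available. Binding is given as a within-array Z-score averaged across arrays sharing a protein sequence and across linkers. Negative Z-scores can be read as non-binding.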

[1] = biological target: Fuc(a1-2)Gal(b1-3)GalNAc(a1-3)[Fuc(a1-2)]Gal(b1-4)GlcNAc
Procedure, shortened: as §1

[2] = biological target: Fuc(a1-2)Gal(b1-3)GlcNAc(b1-3)[Neu5Ac(a2-6)Gal(b1-4)GlcNAc(b1-6)]Gal(b1-4)Glc
Procedure, shortened: as §1

[3] = biological target: Fuc(a1-2)Gal(b1-4)GlcNAc(b1-2)Man(a1-3)[Fuc(a1-2)Gal(b1-4)GlcNAc(b1-2)Man(a1-6)]Man(b1-4)GlcNAc(b1-4)GlcNAc
Procedure, shortened: as §1

[4] = biological target: Fuc(a1-2)Gal(b1-4)GlcNAc(b1-3)[Fuc(a1-3)[Gal(b1-4)]GlcNAc(b1-6)]Gal(b1-4)Glc
Procedure, shortened: as §1

[5] = biological target: Fuc(a1-2)Gal(b1-4)GlcNAc(b1-6)GalNAc
Procedure, shortened: as §1

[6] = biological target: Fuc(a1-2)[Gal(a1-3)]Gal(b1-4)GlcNAc(b1-6)GalNAc
Procedure, shortened: as §1

[7] = biological target: Fuc(a1-2)[GalNAc(a1-3)]Gal(b1-3)GalNAc(b1-3)Gal(a1-4)Gal(b1-4)Glc
Procedure, shortened: as §1

[8] = biological target: Fuc(a1-2)[GalNAc(a1-3)]Gal(b1-3)GlcNAc(b1-2)Man(a1-3)[Fuc(a1-2)[GalNAc(a1-3)]Gal(b1-3)GlcNAc(b1-2)Man(a1-6)]Man(b1-4)GlcNAc(b1-4)[Fuc(a1-6)]GlcNAc
Procedure, shortened: as §1

[9] = biological target: Fuc(a1-2)[GalNAc(a1-3)]Gal(b1-4)GlcNAc(b1-2)Man
Procedure, shortened: as §1

[10] = biological target: Fuc(a1-3)[Gal(b1-4)]GlcNAc(b1-3)Gal(b1-4)[Fuc(a1-3)]GlcNAc
Procedure, shortened: as §1

[11] = biological target: Fuc(a1-3)[Gal(b1-4)]GlcNAc(b1-3)GalNAc
Procedure, shortened: as §1

[12] = biological target: Fuc(a1-3)[Gal(b1-4)]GlcNAc(b1-6)[Gal(b1-3)GlcNAc(b1-3)]Gal(b1-4)Glc
Procedure, shortened: as §1

[13] = biological target: Gal(a1-3)Gal(b1-3)GlcNAc(b1-6)GalNAc
Procedure, shortened: as §1

[14] = biological target: Gal(a1-3)[Gal(a1-4)]Gal(b1-4)GlcNAc
Procedure, shortened: as §1

Gal(a1-6)Glc = biological target: Gal(a1-6)Glc
Procedure, shortened: as §1

Gal(b1-3)GalNAc(b1-3)Gal = biological target: Gal(b1-3)GalNAc(b1-3)Gal
Procedure, shortened: as §1

[15] = biological target: Gal(b1-3)GlcNAc(b1-2)Man(a1-3)[Gal(b1-3)GlcNAc(b1-2)Man(a1-6)]Man(b1-4)GlcNAc(b1-4)[Fuc(a1-6)]GlcNAc
Procedure, shortened: as §1

[16] = biological target: Gal(b1-3)GlcNAc(b1-3)Gal(b1-4)GlcNAc(b1-6)[Gal(b1-3)GlcNAc(b1-3)]Gal(b1-4)Glc
Procedure, shortened: as §1

Gal(b1-4)GlcNAc = biological target: Gal(b1-4)GlcNAc
Procedure, shortened: as §1

[17] = biological target: Gal(b1-4)GlcNAc(a1-6)Gal(b1-4)GlcNAc
Procedure, shortened: as §1

[18] = biological target: Gal(b1-4)GlcNAc(b1-2)Man(a1-3)[GlcNAc(b1-2)Man(a1-6)]Man(b1-4)GlcNAc(b1-4)GlcNAc
Procedure, shortened: as §1

[19] = biological target: Gal(b1-4)GlcNAc(b1-3)[Fuc(a1-3)GlcNAc(b1-6)]Gal(b1-4)Glc
Procedure, shortened: as §1

[20] = biological target: Gal(b1-4)GlcNAc(b1-6)Gal(b1-4)GlcNAc
Procedure, shortened: as §1

[21] = biological target: Gal3S(b1-4)[Fuc(a1-3)]Glc6S
Procedure, shortened: as §1

[22] = biological target: Gal3S(b1-4)[Fuc(a1-3)]GlcNAc
Procedure, shortened: as §1

Gal6P(b1-4)GlcNAc = biological target: Gal6P(b1-4)GlcNAc
Procedure, shortened: as §1

Gal6S(b1-3)GlcNAc = biological target: Gal6S(b1-3)GlcNAc
Procedure, shortened: as §1

Gal6S(b1-4)Glc6S = biological target: Gal6S(b1-4)Glc6S
Procedure, shortened: as §1

[23] = biological target: GalNAc(a1-3)GalNAc(b1-3)Gal(a1-4)Gal(b1-4)Glc
Procedure, shortened: as §1

GalNAc(b1-4)GlcNAc = biological target: GalNAc(b1-4)GlcNAc
Procedure, shortened: as §1

[24] = biological target: GalNAc(b1-4)GlcNAc(b1-2)Man(a1-3)[GalNAc(b1-4)GlcNAc(b1-2)Man(a1-6)]Man(b1-4)GlcNAc(b1-4)GlcNAc
Procedure, shortened: as §1

GalNAc3S(b1-4)GlcNAc3S = biological target: GalNAc3S(b1-4)GlcNAc3S
Procedure, shortened: as §1

Glc(b1-4)Glc = biological target: Glc(b1-4)Glc
Procedure, shortened: as §1

[25] = biological target: GlcNAc(b1-2)Man(a1-3)[GlcNAc(b1-4)][GlcNAc(b1-2)Man(a1-6)]Man(b1-4)GlcNAc(b1-4)GlcNAc
Procedure, shortened: as §1

[26] = biological target: GlcNAc(b1-2)[GlcNAc(b1-6)]Man(a1-6)[GlcNAc(b1-4)][GlcNAc(b1-2)Man(a1-3)]Man(b1-4)GlcNAc(b1-4)GlcNAc
Procedure, shortened: as §1

[27] = biological target: GlcNAc(b1-3)Gal(b1-4)GlcNAc(b1-3)Gal(b1-4)GlcNAc(b1-2)[GlcNAc(b1-3)Gal(b1-4)GlcNAc(b1-3)Gal(b1-4)GlcNAc(b1-6)]Man(a1-6)[GlcNAc(b1-3)Gal(b1-4)GlcNAc(b1-3)Gal(b1-4)GlcNAc(b1-2)Man(a1-3)]Man(b1-4)GlcNAc(b1-4)[Fuc(a1-6)]GlcNAc
Procedure, shortened: as §1

[28] = biological target: GlcNAc(b1-3)Gal(b1-4)GlcNAc(b1-3)Gal(b1-4)GlcNAc(b1-3)GalNAc
Procedure, shortened: as §1

GlcNAc(b1-6)GalNAc = biological target: GlcNAc(b1-6)GalNAc
Procedure, shortened: as §1

Kdn(a2-3)Gal(b1-4)Glc = biological target: Kdn(a2-3)Gal(b1-4)Glc
Procedure, shortened: as §1

[29] = biological target: Man(a1-2)Man(a1-3)[Man(a1-2)Man(a1-6)]Man(a1-6)[Man(a1-2)Man(a1-2)Man(a1-3)]Man(b1-4)GlcNAc(b1-4)GlcNAc
Procedure, shortened: as §1

[30] = biological target: Man(a1-2)Man(a1-6)[Man(a1-3)]Man(a1-6)[Man(a1-2)Man(a1-2)Man(a1-3)]Man
Procedure, shortened: as §1

[31] = biological target: Man(a1-3)[Man(a1-6)]Man(a1-6)[Man(a1-3)]Man
Procedure, shortened: as §1

Man(a1-6)Man = biological target: Man(a1-6)Man
Procedure, shortened: as §1

[32] = biological target: Neu5Ac(a2-3)Gal(b1-3)GlcNAc(b1-2)Man(a1-3)[Neu5Ac(a2-3)Gal(b1-3)GlcNAc(b1-2)Man(a1-6)]Man(b1-4)GlcNAc(b1-4)GlcNAc
Procedure, shortened: as §1

[33] = biological target: Neu5Ac(a2-3)Gal(b1-3)GlcNAc6S
Procedure, shortened: as §1

[34] = biological target: Neu5Ac(a2-3)Gal(b1-4)GlcNAc(b1-3)Gal(b1-3)GlcNAc
Procedure, shortened: as §1

[35] = biological target: Neu5Ac(a2-3)Gal(b1-4)GlcNAc6S
Procedure, shortened: as §1

[36] = biological target: Neu5Ac(a2-6)Gal(b1-4)GlcNAc(b1-2)Man(a1-3)Man(b1-4)GlcNAc(b1-4)GlcNAc
Procedure, shortened: as §1

[37] = biological target: Neu5Ac(a2-6)Gal(b1-4)GlcNAc(b1-2)Man(a1-3)[Man(a1-6)]Man(b1-4)GlcNAc(b1-4)GlcNAc
Procedure, shortened: as §1

[38] = biological target: Neu5Ac(a2-6)GlcNAc(b1-4)GlcNAc(b1-4)GlcNAc
Procedure, shortened: as §1

[39] = biological target: Neu5Ac(a2-8)Neu5Ac(a2-3)Gal(b1-3)GalNAc(b1-4)[Neu5Ac(a2-8)Neu5Ac(a2-3)]Gal(b1-4)Glc
Procedure, shortened: as §1

[40] = biological target: Neu5Ac(a2-8)Neu5Ac(a2-3)[Gal(b1-3)GalNAc(b1-4)]Gal(b1-4)Glc
Procedure, shortened: as §1

[41] = biological target: Neu5Gc(a2-3)Gal(b1-4)[Fuc(a1-3)]GlcNAc
Procedure, shortened: as §1

B1: AT1G77380(17) (Arabidopsis thaliana), Q39134 (protein)
chain: MVQNHQTVLAVDMPQTGGSKYLDDDGKNKRTGSVWTASAHIITAVIGSGVLSLAWATAQLGWLAGPVVMLLFSAVTYFTSSLLAACYRSGDPISGKRNYTYMDAVRSNLGGVKVTLCGIVQYLNIFGVAIGYTIASAISMMAIKRSNCFHKSGGKDPCHMNSNPYMIAFGLVQILFSQIPDFDQLWWLSILAAVMSFTYSSAGLALGIAQVVVNGKVKGSLTGISIGAVTETQKIWRTFQALGDIAFAYSYSIILIEIQDTVKSPPSEEKTMKKATLVSVSVTTMFYMLCGCMGYAAFGDLSPGNLLTGFGFYNPYWLLDIANAAIVIHLIGAYQVYCQPLFAFIEKQASIQFPDSEFIAKDIKIPIPGFKPLRLNVFRLIWRTVFVIITTVISMLLPFFNDVVGLLGALGFWPLTVYFPVEMYIAQKKIPRWSTRWVCLQVFSLGCLVVSIAAAAGSIAGVLLDLKSYKPFRSEY
Fuc(a1-2)Gal
  glycan array binding signal (z-score): 2.99
[1]
  glycan array binding signal (z-score): 2.89
[2]
  glycan array binding signal (z-score): -0.856
[3]
  glycan array binding signal (z-score): -0.43
[4]
  glycan array binding signal (z-score): 2.76
[5]
  glycan array binding signal (z-score): -0.513
[6]
  glycan array binding signal (z-score): -0.886
[7]
  glycan array binding signal (z-score): 4.03
[8]
  glycan array binding signal (z-score): -0.716
[9]
  glycan array binding signal (z-score): 1.32
[10]
  glycan array binding signal (z-score): -0.28
[11]
  glycan array binding signal (z-score): 0.285
[12]
  glycan array binding signal (z-score): 2.75
[13]
  glycan array binding signal (z-score): -0.733
[14]
  glycan array binding signal (z-score): 3.09
Gal(a1-6)Glc
  glycan array binding signal (z-score): -0.766
Gal(b1-3)GalNAc(b1-3)Gal
  glycan array binding signal (z-score): -0.955
[15]
  glycan array binding signal (z-score): 3.2
[16]
  glycan array binding signal (z-score): 1.9
Gal(b1-4)GlcNAc
  glycan array binding signal (z-score): -0.639
[17]
  glycan array binding signal (z-score): 2.75
[18]
  glycan array binding signal (z-score): -0.757
[19]
  glycan array binding signal (z-score): 0.166
[20]
  glycan array binding signal (z-score): -0.725
[21]
  glycan array binding signal (z-score): 0.338
[22]
  glycan array binding signal (z-score): -0.327
Gal6P(b1-4)GlcNAc
  glycan array binding signal (z-score): -0.442
Gal6S(b1-3)GlcNAc
  glycan array binding signal (z-score): -0.519
Gal6S(b1-4)Glc6S
  glycan array binding signal (z-score): -0.34
[23]
  glycan array binding signal (z-score): -0.209
GalNAc(b1-4)GlcNAc
  glycan array binding signal (z-score): 2.31
[24]
  glycan array binding signal (z-score): 7.58
GalNAc3S(b1-4)GlcNAc3S
  glycan array binding signal (z-score): -0.031
Glc(b1-4)Glc
  glycan array binding signal (z-score): 0.66
[25]
  glycan array binding signal (z-score): -0.289
[26]
  glycan array binding signal (z-score): -0.522
[27]
  glycan array binding signal (z-score): 0.854
[28]
  glycan array binding signal (z-score): -0.766
GlcNAc(b1-6)GalNAc
  glycan array binding signal (z-score): 2.85
Kdn(a2-3)Gal(b1-4)Glc
  glycan array binding signal (z-score): 4.07
[29]
  glycan array binding signal (z-score): 3.3
[30]
  glycan array binding signal (z-score): -0.524
[31]
  glycan array binding signal (z-score): -0.782
Man(a1-6)Man
  glycan array binding signal (z-score): -0.696
[32]
  glycan array binding signal (z-score): -0.809
[33]
  glycan array binding signal (z-score): 0.954
[34]
  glycan array binding signal (z-score): -1.04
[35]
  glycan array binding signal (z-score): -0.786
[36]
  glycan array binding signal (z-score): -0.792
[37]
  glycan array binding signal (z-score): -0.896
[38]
  glycan array binding signal (z-score): 0.349
[39]
  glycan array binding signal (z-score): -0.862
[40]
  glycan array binding signal (z-score): -0.73
[41]
  glycan array binding signal (z-score): -0.363
